Measurements from PubChem BioAssay (NCI).
Compounds without any hit were thinned out: in the full panel of roughly 79,000, 15% have a hit. Active and inactive are the calls of the source. Cut-off read from the data, not from the text of the source: active = growth inhibition above about 70%; inactive = the rest.

What was measured:
[1] = NCI Yeast Anticancer Drug Screen. Data for the rad52 strain (AID 147);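 note: 0% = growth of vehicle-treated control cultures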; conditions: S. cerevisiae rad52 mutant growth inhibition, stronger effect = higher value
Procedure, shortened: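 Read-out: growth inhibition versus vehicle-treated controls. Cells were a DNA repair-deficient yeast strain treated with compounds.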

[2] = NCI Yeast Anticancer Drug Screen. Data for the wt1 strain (AID 149);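 note: 0% = growth of vehicle-treated wt1 cultures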; conditions: S. cerevisiae wt1 strain (SPY 50644) growth inhibition, stronger effect = higher value
Procedure, shortened: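 Vehicle-normalised growth inhibition; strain wt1; compound exposure.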

[3] = NCI Yeast Anticancer Drug Screen. Data for the rad50EPP+ strain (AID 151);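 note: 0% = growth of vehicle-treated control cultures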; conditions: S. cerevisiae rad50 mutant strain, stronger effect = higher value
Procedure, shortened: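 Growth inhibition read against vehicle controls in rad50EPP+ yeast, a strain altered in DNA damage repair, after compound exposure.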

[4] = NCI Yeast Anticancer Drug Screen. Data for the mgt1 strain (AID 153); conditions: S. cerevisiae mgt1 mutant growth inhibition, stronger effect = higher value
Procedure, shortened: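 mgt1 yeast grown with test compound; read-out is growth inhibition versus vehicle-treated cultures.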

[5] = NCI Yeast Anticancer Drug Screen. Data for the rad50 strain (AID 155);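 note: 0% = growth of vehicle-only cultures of the same strain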; conditions: S. cerevisiae rad50 strain growth inhibition, stronger effect = higher value
Procedure, shortened: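 A DNA repair-deficient yeast mutant serves as the test organism; compound-induced growth inhibition is calculated against vehicle-treated cells.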

[6] = NCI Yeast Anticancer Drug Screen. Data for the mec2-1 strain (AID 157); conditions: S. cerevisiae mec2-1 strain, stronger effect = higher value
Procedure, shortened: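 Yeast mec2-1 mutant treated with compound. Readout: growth inhibition vs vehicle controls.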

[7] = NCI Yeast Anticancer Drug Screen. Data for the rad14 strain (AID 159);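 note: 0% = growth of vehicle-treated control cultures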; conditions: S. cerevisiae rad14 strain growth inhibition, stronger effect = higher value
Procedure, shortened: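 Vehicle-treated cultures served as the baseline for growth inhibition of a DNA repair-mutant yeast strain exposed to each compound.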

[8] = NCI Yeast Anticancer Drug Screen. Data for the sgs1 mgt1 strain (AID 161);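 note: 0% = growth of cultures given vehicle only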; conditions: S. cerevisiae sgs1 mgt1 strain, stronger effect = higher value
Procedure, shortened: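 Test agents were incubated with a DNA-repair-mutant yeast strain. Growth was then read and compared against vehicle-treated controls.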

[9] = NCI Yeast Anticancer Drug Screen. Data for the CLN2oe strain (AID 163);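 note: 0% = growth of vehicle-only control cultures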; conditions: S. cerevisiae CLN2oe strain, stronger effect = higher value
Procedure, shortened: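 Read-out: yeast growth inhibition, expressed relative to vehicle-only controls. The strain bears an engineered cell-cycle alteration.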

[10] = NCI Yeast Anticancer Drug Screen. Data for the cln2 rad14 strain (AID 165);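 note: 0% = growth equal to vehicle treated cultures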; conditions: S. cerevisiae cln2 rad14 strain, stronger effect = higher value
Procedure, shortened: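 cln2 rad14 yeast strain; compound exposure; growth inhibition read vs vehicle controls.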

[11] = NCI Yeast Anticancer Drug Screen. Data for the bub3 strain (AID 167); conditions: S. cerevisiae bub3 mutant strain, stronger effect = higher value
Procedure, shortened: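 Inhibition values come from growth of compound-treated mutant yeast normalised to vehicle-treated controls.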

[12] = NCI Yeast Anticancer Drug Screen. Data for the wt2 strain (AID 169);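 note: 0% = growth of vehicle-treated yeast cultures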; conditions: S. cerevisiae wt2 strain growth inhibition, stronger effect = higher value
Procedure, shortened: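 Read-out: growth inhibition versus vehicle-treated control cultures after compound exposure of the yeast strain.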

[13] = NCI Yeast Anticancer Drug Screen. Data for the mlh1 strain (AID 171);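 note: 0% = growth of vehicle-treated control cultures of the same strain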; conditions: S. cerevisiae mlh1 strain growth inhibition, stronger effect = higher value
Procedure, shortened: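 Read-out: growth inhibition versus vehicle controls. Strain: engineered yeast with a defined DNA repair or cell cycle defect, compound-treated.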

[14] = NCI Yeast Anticancer Drug Screen. Data for the sgs1 strain (AID 173);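 note: 0% = growth of vehicle-only control cultures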; conditions: S. cerevisiae sgs1 mutant, stronger effect = higher value
Procedure, shortened: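 Read-out: yeast growth inhibition relative to vehicle controls, following compound exposure of a strain with a defined DNA repair/cell cycle alteration.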

[15] = NCI Yeast Anticancer Drug Screen. Data for the mlh1 rad18 strain (AID 175); conditions: S. cerevisiae mlh1 rad18 strain growth inhibition, stronger effect = higher value
Procedure, shortened: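 Yeast w/ defined DNA-repair lesions; compound exposure; growth vs vehicle controls → % inhibition.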

[16] = NCI Yeast Anticancer Drug Screen. Data for the rad18 strain (AID 177); conditions: S. cerevisiae rad18 mutant growth inhibition, stronger effect = higher value
Procedure, shortened: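 Readout: growth inhibition vs vehicle controls. Cells: genetically altered yeast strain, DNA repair defect.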

[17] = at 5.0 µM (retest, dose inferred, filed as 0.5)
[18] = at 50.0 µM (retest, dose inferred, filed as 5.0)

Measured: growth inhibition

O=C(Oc1ccc2c(c1)CN(Cc1ccccc1)CO2)c1ccccc1
inactive: [1]; at 1.2 µM -3% | [1]; at 3.7 µM 4% | [1]; at 11.0 µM 8% | [1]; at 33.0 µM 18% | [1]; at 100.0 µM 38% | [2]; at 1.2 µM 2% | [2]; at 3.7 µM 4% | [2]; at 11.0 µM 8% | [2]; at 33.0 µM 13% | [2]; at 100.0 µM 10% | [3]; at 1.2 µM -4% | [3]; at 3.7 µM -3% | [3]; at 11.0 µM 4% | [3]; at 33.0 µM 6% | [3]; at 100.0 µM 22% | [4]; at 1.2 µM -1% | [4]; at 3.7 µM 0% | [4]; at 11.0 µM 2% | [4]; at 33.0 µM 10% | [4]; at 100.0 µM 39% | [5]; at 1.2 µM 2% | [5]; at 3.7 µM 2% | [5]; [17] -1% | [5]; at 11.0 µM 17% | [5]; at 33.0 µM 4% | [5]; [18] 46% | [5]; at 100.0 µM 32% | [6]; at 1.2 µM -2% | [6]; at 3.7 µM 0% | [6]; [17] -15% | [6]; at 11.0 µM 3% | [6]; at 33.0 µM 8% | [6]; [18] 3% | [6]; at 50.0 µM 25.1% | [6]; at 100.0 µM 26% | [7]; at 1.2 µM 4% | [7]; at 3.7 µM 11% | [7]; at 11.0 µM 24% | [7]; at 33.0 µM 40% | [8]; [17] 19% | [8]; [18] 40% | [9]; at 1.2 µM -5% | [9]; at 3.7 µM -5% | [9]; at 11.0 µM -1% | [9]; at 33.0 µM 16% | [9]; at 100.0 µM 42% | [10]; [17] -16% | [10]; [18] 39% | [10]; at 50.0 µM 21.9% | [11]; at 1.2 µM -4% | [11]; at 3.7 µM -2% | [11]; [17] -6% | [11]; at 11.0 µM -29% | [11]; at 33.0 µM 31% | [11]; [18] 46% | [11]; at 100.0 µM 35% | [12]; at 1.2 µM -1% | [12]; at 3.7 µM 3% | [12]; at 11.0 µM 7% | [12]; at 33.0 µM 23% | [12]; at 100.0 µM 40% | [13]; at 1.2 µM 6% | [13]; at 3.7 µM 3% | [13]; at 11.0 µM 7% | [13]; at 33.0 µM 4% | [13]; at 100.0 µM 37% | [14]; at 1.2 µM 4% | [14]; at 3.7 µM 9% | [14]; at 11.0 µM 17% | [14]; at 33.0 µM 42% | [15]; [17] -9% | [15]; [18] 49% | [16]; at 1.2 µM 17% | [16]; at 3.7 µM 15% | [16]; at 11.0 µM 19% | [16]; at 33.0 µM 28%
active: [5]; at 50.0 µM 79.2% | [7]; at 100.0 µM 87% | [8]; at 50.0 µM 77.2% | [11]; at 50.0 µM 72.7% | [14]; at 100.0 µM 70% | [15]; at 50.0 µM 83% | [16]; at 100.0 µM 72%

CCCCOC(=O)Nc1ccc(C)c(NC(=O)OCCCC)c1
active: [5]; [18] 78% | [5]; at 50.0 µM 89.9% | [6]; at 50.0 µM 94.3% | [8]; [18] 82% | [8]; at 50.0 µM 88.6% | [10]; [18] 79% | [10]; at 50.0 µM 91.9% | [11]; [18] 72% | [11]; at 50.0 µM 94.5% | [15]; [18] 84% | [15]; at 50.0 µM 94.5%
inactive: [1]; at 1.2 µM -4% | [1]; at 3.7 µM -1% | [1]; at 11.0 µM 15% | [1]; at 33.0 µM 26% | [1]; at 100.0 µM 34% | [2]; at 1.2 µM -6% | [2]; at 3.7 µM -2% | [2]; at 11.0 µM -7% | [2]; at 33.0 µM 46% | [2]; at 100.0 µM 12% | [3]; at 1.2 µM 2% | [3]; at 3.7 µM 5% | [3]; at 11.0 µM 27% | [3]; at 33.0 µM 36% | [3]; at 100.0 µM 44% | [4]; at 1.2 µM -9% | [4]; at 3.7 µM -8% | [4]; at 11.0 µM -4% | [4]; at 33.0 µM 8% | [4]; at 100.0 µM 18% | [5]; at 1.2 µM -5% | [5]; at 3.7 µM -3% | [5]; [17] 3% | [5]; at 11.0 µM 9% | [5]; at 33.0 µM 19% | [5]; at 100.0 µM 42% | [6]; at 1.2 µM -6% | [6]; at 3.7 µM -11% | [6]; [17] -2% | [6]; at 11.0 µM -6% | [6]; at 33.0 µM 7% | [6]; [18] 69% | [6]; at 100.0 µM 22% | [7]; at 1.2 µM -3% | [7]; at 3.7 µM -3% | [7]; at 11.0 µM 2% | [7]; at 33.0 µM 11% | [7]; at 100.0 µM 15% | [8]; [17] 1% | [9]; at 1.2 µM -11% | [9]; at 3.7 µM -19% | [9]; at 11.0 µM 11% | [9]; at 33.0 µM 31% | [9]; at 100.0 µM 38% | [10]; [17] -4% | [11]; at 1.2 µM -8% | [11]; at 3.7 µM -9% | [11]; [17] -2% | [11]; at 11.0 µM -8% | [11]; at 33.0 µM 3% | [11]; at 100.0 µM 8% | [12]; at 1.2 µM -4% | [12]; at 3.7 µM -4% | [12]; at 11.0 µM 6% | [12]; at 33.0 µM 52% | [12]; at 100.0 µM 29% | [13]; at 1.2 µM -8% | [13]; at 3.7 µM -6% | [13]; at 11.0 µM 1% | [13]; at 33.0 µM 17% | [13]; at 100.0 µM 36% | [15]; [17] -1% | [16]; at 1.2 µM -5% | [16]; at 3.7 µM -8% | [16]; at 11.0 µM 12% | [16]; at 33.0 µM 31% | [16]; at 100.0 µM 50%
